In the library only some 3.3% were active in any assay of this set; here they are far more common.
HTT prom inh: HTT promoter inhibition; HEK293 HTT promoter firefly luciferase reporter, 24 h; AID 1508623; Potency, µM (series often up to 57.5 µM), actives largely listed as inhibitors; 48,000 tested, 0.93% active; further: nearly all actives have a fitted effect of over 50% in size
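HEK293 cells carrying firefly luciferase reporters were seeded at 2,500 per well in Opti-MEM and cultured for 24 h. They were then treated with compounds at up to 57.5 uM final for 24 h at 37 degrees C before Dual-Glo luminescence readout.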
pS6 MEF inh: reduces mTORC1 signaling in Tsc2 and p53 null MEF cells; Potency, µM (top dose mostly 38.3 µM), hits mostly inhibitors; 44,000 tested, 0.78% active; AID 493208; Tsc2-/- p53-/- MEF, phospho-rpS6 immunofluorescence/PI, 24 h; further: nearly all actives have a fitted effect of over 50% in size
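Immunofluorescence of rpS6 phosphorylation in Tsc2-/-, p53-/- MEFs after 24 h compound exposure, normalized to propidium iodide signal. Activity is expressed as % positive cells, thresholded with 7.5 nM rapamycin.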
PMP22 txn: modulates PMP22 transcription in S16 Schwann cells; S16 Pmp22-F2sN Schwann cells, FLuc/NLuc coincidence luminescence, 24 h; Potency, µM (titrated, usually from 57.5 µM), actives largely listed as inhibitors; AID 1508649; 43,000 tested, 2% active; active means clear falling dose curves in both reporters; inconclusive means both reporters move, but less clearly or upward; inactive means either reporter flat; the % is the NLuc reporter signal
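S16 Schwann cells carrying FLuc/NLuc coincidence reporter in the Pmp22 3' UTR treated with compound 24 h at 37C; FLuc then NLuc luminescence read sequentially by dual-luciferase reagents.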
FH mod: Identification of activators of human fumarate hydratase by quantitative high-throughput screening. Potency, µM (doses to about 79.9 µM), most hits filed as inhibitors. 54,000 tested, 0.22% active. FH coupled MDH/diaphorase resazurin fluorescence, 15 min; further: the screen sought activators but most active calls are inhibition curves; nearly all actives have a fitted effect of over 45% in size
HTT-AS act: activates huntingtin-antisense promoter activity; HEK293 HTT-AS promoter firefly luciferase reporter, 24 h; response scale: percent change from vehicle, -100% = no light; Potency, µM (series often up to 57.5 µM), actives largely listed as activators; 48,000 tested, 0.24% active; AID 1508624; further: nearly all actives have a fitted effect of over 55% in size
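Firefly luciferase signal from promoter-reporter HEK293 cells was scaled between vehicle (0%) and zero RLU (-100%). Compounds were tested at final concentrations of up to 57.5 uM over 24 h at 37 degrees C. PTC124 at 50 uM final served as control inhibitor.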
S16 viability: cytotoxicity in S16 Pmp22-F2sN Schwann cells; S16 Pmp22-F2sN Schwann cells viability, CellTiter-Glo, 24 h; Potency, µM (top dose mostly 57.5 µM), most hits filed as cytotoxic; 43,000 tested, 0.48% active; AID 1508642; further: nearly all actives have a fitted effect of over 65% in size
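Viability was measured by CellTiter-Glo luminescence (15 min, room temperature). This followed 24 h at 37 °C of compound exposure (23 nL pin transfer) in S16 Pmp22-F2sN Schwann cells, 500-1,000 per well.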
NLuc saturating: NanoLuc enzyme inhibition artifact for PMP22 screen; shares compounds with PMP22 txn; Secreted NLuc enzyme (filtered S16 cell medium), Nano-Glo luminescence; Potency, µM (highest dose often 57.5 µM), most hits filed as inhibitors; 690 tested, 4% active; AID 1508638
NLuc Km counter: NanoLuc inhibition at Km substrate, PMP22 artifact check | shares compounds with PMP22 txn | AID 1508639 | 690 tested, 5% active | Potency, µM (doses to about 57.5 µM), most hits filed as inhibitors | secreted NLuc enzyme, coelenterazine luminescence, Km conditions
FLuc counter: inhibits firefly luciferase, PMP22 counter-screen; AID 1508640; purified P. pyralis FLuc, luminescence, 10 min; 690 tested, under 10 active; shares compounds with PMP22 txn; Potency, µM (series often up to 57.5 µM), most hits filed as inhibitors
Target sequence (P08659 whole entry, looked up): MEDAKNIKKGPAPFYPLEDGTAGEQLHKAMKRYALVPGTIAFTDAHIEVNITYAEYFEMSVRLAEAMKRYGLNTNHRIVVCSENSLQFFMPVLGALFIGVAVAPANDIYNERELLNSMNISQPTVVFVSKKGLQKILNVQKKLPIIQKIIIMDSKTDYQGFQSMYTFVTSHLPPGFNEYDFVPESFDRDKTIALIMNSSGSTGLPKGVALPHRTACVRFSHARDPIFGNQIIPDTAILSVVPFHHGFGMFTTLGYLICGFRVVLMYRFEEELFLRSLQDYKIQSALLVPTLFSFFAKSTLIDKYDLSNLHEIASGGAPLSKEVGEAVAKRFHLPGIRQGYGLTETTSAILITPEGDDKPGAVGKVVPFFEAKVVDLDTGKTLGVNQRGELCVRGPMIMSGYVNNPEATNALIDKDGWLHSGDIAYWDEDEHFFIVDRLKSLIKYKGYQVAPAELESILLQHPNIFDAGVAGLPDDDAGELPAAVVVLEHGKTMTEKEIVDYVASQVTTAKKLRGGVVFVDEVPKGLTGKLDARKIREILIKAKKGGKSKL
S16 F2sN tox cnf: S16 Schwann cell cytotoxicity, confirmatory | 690 tested, 7% active | S16 Schwann cells viability, CellTiter-Glo ATP luminescence, 24 h | Potency, µM (doses to about 57.5 µM), actives largely listed as cytotoxic | shares compounds with PMP22 txn | AID 1508641
PMP22 txn conf: confirmation of modulators of PMP22 gene transcription in S16 cells; 690 tested, 22% active; Potency, µM (titrated, usually from 57.5 µM), most hits filed as inhibitors; S16 Schwann cells Pmp22-F2sN, dual luciferase, 24 h; shares compounds with PMP22 txn; active means clear falling dose curves in both reporters; inconclusive means both reporters move, but less clearly or upward; inactive means either reporter flat; the % is the FLuc reporter signal
PMP22 prot conf: rat PMP22 protein level modulation, confirmatory; shares compounds with PMP22 txn; S16 Schwann cells Pmp22-HiBiT, luminescence, 48 h; Potency, µM (titrated, usually from 27.9 µM), usual class: inhibitors; 95 tested, under 10 active
Numbers stand for hits; i = inactive; ? = inconclusive; nt = no result given; [ ] = another dose, or the depositor's remark. Unless noted, the call rests on the fitted dose curve; in most records, active means well fitted curve in the direction sought with a large enough effect; inconclusive means small, poorly fitted or top-dose-only effect, or another doubt; inactive means no such curve, though single readings can be large; an effect the other way counts as inactive or inconclusive.

SMILES | HTT prom inh | pS6 MEF inh | PMP22 txn | FH mod | HTT-AS act | S16 viability | NLuc saturating | NLuc Km counter | FLuc counter | S16 F2sN tox cnf | PMP22 txn conf | others
Cc1c(Cl)cccc1Nc1sc(C(=O)c2ccccc2)c(N)c1S(=O)(=O)c1ccccc1 | i | i | i | i | i | i | nt | nt | nt | nt | nt
CCOC(=O)c1oc2c(c1C)-c1nn(Cc3ccc(Cl)cc3)cc1CC2 | ? | i | ? | 31.6µM[activator] | i | i | ? | ? | i | i | i
COC(=O)c1c(NC(=O)c2ccc(S(=O)(=O)N3CCCC(C)C3)cc2)sc2c1CCN(C(C)C)C2 (centres undefined) | ? | i | ? | i | i | i | nt | nt | nt | nt | nt
COc1cc(OC)c(OC)cc1/C=C/c1nc2cc3ccccc3cc2c(=O)n1-c1ccc(F)cc1F | ? | i | 9.46µM | i | i | ? | 3.06µM | 2.17µM | ? | i | i
COC(=O)c1ccc(CN(Cc2ccc(OC)c(OC)c2)S(=O)(=O)c2cc(C(=O)Nc3cccc(C)c3)ccc2F)cc1 | i | i | i | i | i | i | nt | nt | nt | nt | nt
O=C(Nc1onc2c1CCCC2)c1ccc(Cl)cc1 | i | i | ? | i | ? | ? | nt | nt | nt | nt | nt
CCOC(=O)c1ccc2ncc(C(=O)OCC)c(NCCc3ccc(OC)c(OC)c3)c2c1 | i | i | ? | ? | i | ? | nt | nt | nt | nt | nt
Cc1cc(Br)cc2c1N(Cc1ccccc1OC(C)C)C(=O)C2=O | ? | ? | 9.46µM | ? | i | ? | ? | ? | i | ? | 14.5µM
CC(=O)c1ccc(N2CCN(C(=O)Nc3cn(CC(C)C)c(=O)c4ccccc34)CC2)cc1 | i | i | i | i | i | i | nt | nt | nt | nt | nt
Cc1oc(-c2ccc(C(=O)Nc3ccc(F)cc3)cc2)nc1COc1ccccc1 | ? | i | i | i | i | i | nt | nt | nt | nt | nt
Cc1cccc(OCC(=O)Nc2ccc3nc(SCc4ccccc4)sc3c2)c1 | i | i | 16µM | i | i | i | i | i | i | i | ?
O=C(O)c1cccc(NC(=O)c2cccc(S(=O)(=O)Nc3cccc(C(=O)O)c3)c2)c1 | i | i | i | i | i | i | nt | nt | nt | nt | nt
O=C(Cn1c(=O)n(Cc2ccccc2)c(=O)c2sc3ccccc3c21)Nc1ccc(F)cc1 | i | i | 14µM | i | i | ? | i | i | i | ? | ?
O=C(COc1ccc(F)cc1)Nc1ccc2nc(SCc3ccccc3)sc2c1 | i | i | 7µM | i | i | i | i | i | i | i | ?
Cn1cc(CN(C(=O)Nc2ccccc2)C2CCCCC2)c2ccccc21 | i | i | 9.5µM | i | i | ? | ? | ? | i | i | ?
COc1ccc2nccc(C(=O)CC[C@@H]3CCN(CC#Cc4cc(F)cc(F)c4F)C[C@@H]3C(=O)O)c2c1 | nt | nt | nt | i | nt | nt | nt | nt | nt | nt | nt
CCC/C=C/C=C/C1CC(O)C(O)C(=O)C1CO (centres undefined) | nt | nt | nt | i | nt | nt | nt | nt | nt | nt | nt
